In the supplement of paper PMC10338343:
± gives the standard deviation. Over roughly 6,200 sequences, “pre-steady-state target cleavage rate” has its median near 0.29; the highest 2% begin near 2. The sample holds the highest values, similar sequences and a random draw of the others, so the mix is not that of the screen.

System: MIWI (PIWIL1) piRISC loaded with piRNA #1 (30 nt)
Test: pre-steady-state target cleavage rate (min^-1); MIWI and MILI are mouse PIWI proteins and EfPiwi is from a freshwater sponge; tags in brackets are library labels; higher = faster piRNA-guided slicing of the target
Details: guide: piRNA #1 5'p-UGAGGUAGUAGGUUGUAUAGUAUCCAGAGG; auxiliary factor: 500 nM mouse GTSF1
Protocol: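 Cleave-'n-Seq: a library of target RNAs (target site embedded in constant flanks, ACAGCATTCCGCGTTAGTGATATCCG... 5' flank; DNA-blocked outside the site) at 0.1 nM was incubated with 1 nM active mouse MILI or MIWI piRISC (synthetic 5'-monophosphorylated piRNA guide) with or without 500 nM mouse GTSF1 at 33 °C for 1 min to 16 h. Uncleaved targets were sequenced and normalised to non-target controls, and the pooled three trials were fitted to a burst-and-steady-state model to give the pre-steady-state cleavage rate (min^-1; k3 is constrained to at most 1e-4). Sequence is the target site only; target names encode pairing extent (gX:gY) and contiguous / 1-mismatch / 2-mismatch / bulge geometry. Fits with R² ≤ 0 are excluded.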

| Sequence | pre-steady-state target cleavage rate |
| --- | --- |
| GCUCUGGAUAGUAUACAACCUACUACCUGA | 0.324 ± 0.045 |
| GGACUGGAUACUAUCCAACCUACUACCUCA | 1.76 ± 0.11 |
| GGACUAGAUACUAUACAACCUACUACCUCA | 1.77 ± 0.1 |
| CCUCUCGAUUCUAUACAACCUACUACCUCA | 2.25 ± 0.15 |
| CCUCUGCAUACUAUUCAACCUACUACCUCA | 2.21 ± 0.14 |
| GCUCAGGAUACUAUUCAACCUACUACCUCA | 2.09 ± 0.13 |
| GGAGACCAUAUAUACAACCUACUACCUCA | 0.184 ± 0.018 |
| CCUCUGGAUACGAUACAACCUACUACCUCA | 2.07 ± 0.11 |
| CCUCUGGAUACUAUACAACCUACUUCCACA | 0.337 ± 0.05 |
| GGAGACCUAACUAUACUAGCUACUACCUCA | 0.0132 ± 0.006 |
| GGACUGGAAACUAUACAACCUACUACCUCA | 1.44 ± 0.097 |
| CCUCUGGAUACUAUAUAACCUACUACCUCA | 2.07 ± 0.12 |
| GCUCUUGGAUACUAUACAACCUACUACCUCA | 2.1 ± 0.1 |
| GGAGUGCAUACUAUACUACCUACUACCUCA | 1.13 ± 0.092 |
| CGUCUGGAUACUAUACAACCUACUACCUGA | 0.517 ± 0.044 |
| CCUCUGGAUACUAUUCAACCUACAACCUCA | 1.62 ± 0.13 |
| CCUCUGGAUACUAUACUACCUACUACCACA | 1.68 ± 0.12 |
| GGAGACCUAACUUAUACAACCUACUACCUCA | 0.23 ± 0.041 |
| GGACUGGAUACAAUACAAGCUACUACCUCA | 0.683 ± 0.041 |
| GGACUCGAUACUAUACAACCUACUACCUCA | 1.69 ± 0.12 |
| GGAGUGGAUAGUAUUCAACCUACUACCUCA | 0.584 ± 0.064 |
| GCUCUGGAUACUAUACUAACCUACUACCUCA | 0.00667 ± 0.0041 |
| GCACUGGAUACAAUACAACCUACUACCUCA | 1.8 ± 0.1 |
| GGUCUGGAUAGUAUACAACGUACUACCUCA | 0.319 ± 0.047 |
| GGAGAGAGAUACUAUACAACCUACUACCUCA | 2.02 ± 0.12 |

| Sequence | pre-steady-state target cleavage rate |
| --- | --- |
| GCUCUCGAUACUUUACAACCUACUACCUCA | 1.69 ± 0.11 |
| GGACUGGUUACUAUACAACCUACUACCUCA | 1.65 ± 0.13 |
| GGAGUGGAUACUGAUACAACCUACUACCUCA | 1.3 ± 0.098 |
| GCUCUCGAUACUAUACAACCUACUACCUGA | 1.07 ± 0.11 |
| CCUCUGGAUAAUAUACAACCUACUACCUCA | 2.06 ± 0.12 |
| GCUCCGGAUACUAUACAACCUACUACCUCA | 1.81 ± 0.12 |
| GCUCUGGAUACCUAUACAACCUACUACCUCA | 1.06 ± 0.08 |
| CCUCUGGAUACUAUAGAACCUACUACCACA | 0.372 ± 0.042 |
| GGAGACGAUACUAUACAACCUACUACGUGA | 0.348 ± 0.054 |
| GGUCUGGUUUCUAUACAACCUACUACCUCA | 1.8 ± 0.12 |
| GGAGUCGGAUACUAUACAACCUACUACCUCA | 1.45 ± 0.091 |
| GGAGAGGAAACUAUACAUCCUACUACCUCA | 1.19 ± 0.074 |
| CCACUGGUUACUAUACAACCUACUACCUCA | 2.28 ± 0.14 |
| GCUUGGAUACUAUACAACCUACUACCUCA | 1.87 ± 0.12 |
| GGAGUAGAUACUAUACAACCUACUACCUCA | 1.55 ± 0.074 |
| GGAGUGGAUACUAAACAACCUACUUCCUCA | 0.0286 ± 0.0079 |
| GGAGUGCAUACUAUACAACGUACUACCUCA | 0.714 ± 0.039 |
| GCUCUGGAUACUAUACAACCUACAUACCUCA | 1.87 ± 0.16 |
| CCUCUGGAUACUAUACAACCUACUUACCUCA | 2.2 ± 0.14 |
| GGAGACCUAUGAUAUGUUGCUCACUACCUCA | 0.00246 ± 0.0017 |
| GGAGACGAUACUAUACAACCUACUACCUCCA | 2.06 ± 0.12 |
| CCUCUUGAUACUAUACAACCUACUACCUCA | 2.33 ± 0.14 |
| GGAGACCAAACUAUACAUCCUACUACCUCA | 0.513 ± 0.06 |
| GGUCUGCAUACUAUACAACCUACUACCUCA | 1.71 ± 0.1 |
| GCUCUCGAUACUAUACAACCUACUACCUCA | 1.86 ± 0.11 |

| Sequence | pre-steady-state target cleavage rate |
| --- | --- |
| GGAGACCUUUCUAUACAACCUAGUACCUCA | 0.238 ± 0.034 |
| GGAGACCUAUGUAUACAACCUACUACCUGCA | 0.0855 ± 0.011 |
| GCUCUGGAUACUAUAUAACCUACUACCUCA | 1.79 ± 0.1 |
| GCUCAGGAUACUAUACAACCUACUACCUGA | 0.681 ± 0.042 |
| GCUCUGGAUACUAUACAACCAACUACCACA | 0.153 ± 0.018 |
| GGAGACCAUUCUAUACAACCUACUACCACA | 1.16 ± 0.1 |
| GGUCAGGAUACUUUACAACCUACUACCUCA | 1.54 ± 0.085 |
| GGUCUGCAUACAAUACAACCUACUACCUCA | 1.45 ± 0.11 |
| GGAGUGGUUACAAUACAACCUACUACCUCA | 1.2 ± 0.079 |
| GCACUGGAAACUAUACAACCUACUACCUCA | 1.82 ± 0.089 |
| GGAGACCUUACUGUACAACCUACUACCUCA | 0.655 ± 0.077 |
| GCUCAGCAUACUAUACAACCUACUACCUCA | 1.83 ± 0.11 |
| CACUCUGGAUACUAUACAACCUACUACCUCA | 2.09 ± 0.12 |
| GCUCUCGGAUACUAUACAACCUACUACCUCA | 1.76 ± 0.088 |
| GCUCAGGAUACUAAACAACCUACUACCUCA | 1.95 ± 0.12 |
| GCUCUGGAUACUAAACAACCUACAACCUCA | 1.23 ± 0.089 |
| GGUCUGCAUACUUUACAACCUACUACCUCA | 1.48 ± 0.12 |
| GGAGACCUUACAAUACAAGCUACUACCUCA | 0.258 ± 0.035 |
| GGAGACGAAAGUAUACAACCUACUACCUCA | 0.527 ± 0.062 |
| GGAGACGAUACUAUACAACAUACUACCUCA | 1.16 ± 0.077 |
| CCUCAGGAAACUAUACAACCUACUACCUCA | 2.04 ± 0.1 |
| CCUCUGGAUACUAUACAACCCUACUACCUCA | 0.00658 ± 0.0036 |
| GGAGACCUAUGAUAUGUACCAACAACCUCA | < 0.0001 |
| GCUCUGGAUACUAUACAACCUACUACCUCU [g2:g29:cont:t1U] | 2.16 ± 0.13 |
